PglD inh: PglD (C. jejuni) enzyme inhibition | purified PglD enzyme, DTNB colorimetric CoA detection | inhibition, % at 12.5 µM | 360,000 compounds, 0.098% hits | AID 602405; in the data active means inhibition above about 16%, passing the limit was not always enough; inconclusive means no clear call, values can overlap the other calls
FGF22 binding: shifts melting point of recombinant human FGF22; recombinant FGF22 thermal shift, SYPRO orange fluorescence; percent of sucrose octasulfate shift, DMSO zero; 340,000 compounds, 1.5% hits; Q9HCT0; AID 651658; activity (Tm shift, normalised), % at 9.99 µM;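 active means mean Tm shift, scaled 0 neutral to 100 positive control, at about 1.3% or above, every replicate too, limit read from the data; inconclusive means no clear call, values can overlap the other calls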
Target sequence (Q9HCT0 whole entry, looked up): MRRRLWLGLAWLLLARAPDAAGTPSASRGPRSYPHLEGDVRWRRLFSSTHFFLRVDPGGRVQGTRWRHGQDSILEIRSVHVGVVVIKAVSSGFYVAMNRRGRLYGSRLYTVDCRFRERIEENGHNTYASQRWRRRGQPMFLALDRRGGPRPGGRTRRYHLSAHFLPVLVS
PvdQ acylase: blocks Pseudomonas aeruginosa PvdQ acylase activity; purified PvdQ acylase, fluorescence plate reader; inhibition, % at 10 µM; 340,000 compounds, 0.063% hits; AID 488965; in the data active means inhibition above about 30%, passing the limit was not always enough; inconclusive means no clear call, values can overlap the other calls;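 further: 0% = vehicle neutral wells and 100% = reference inhibitor wells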
dFosB act-1: mouse delta FosB homodimer activation; 340,000 compounds, 0.99% hits; activation, % at 25 µM; P13346; purified delta FosB, TAMRA-CDK5 oligo fluorescence polarization; percent of positive-control signal above neutral wells; AID 493131;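 active means mean activation above about 17%, with every replicate also reaching it, limit read from the data, passing the limit was not always enough; inconclusive means only one of the two conditions met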
Target sequence (P13346 whole entry, looked up): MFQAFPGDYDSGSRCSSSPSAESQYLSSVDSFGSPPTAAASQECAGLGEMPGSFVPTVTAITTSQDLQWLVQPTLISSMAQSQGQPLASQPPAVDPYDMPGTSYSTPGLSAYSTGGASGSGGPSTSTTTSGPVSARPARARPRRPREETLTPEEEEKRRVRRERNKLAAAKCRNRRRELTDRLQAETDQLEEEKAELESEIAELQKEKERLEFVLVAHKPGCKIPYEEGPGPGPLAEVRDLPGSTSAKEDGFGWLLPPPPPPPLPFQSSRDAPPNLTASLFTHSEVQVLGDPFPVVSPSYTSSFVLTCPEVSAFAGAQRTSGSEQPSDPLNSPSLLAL
SIRT5 inh: blocks human SIRT5 desuccinylation of peptide. Q9NXA8. Purified SirT5, succinyl-peptide AMC, trypsin-coupled fluorescence. inhibition, % at 15 µM. 330,000 compounds, 1.1% hits; in the data active means inhibition above about 15%; inconclusive means no clear call, values can overlap the other calls
CDK5 inh: blocks human CDK5/p35 kinase activity; 330,000 compounds, 0.01% hits; Q00535+Q15078; Recombinant CDK5/p35, ADP-Glo luminescence, 60 min; AID 488839; inhibition, % at 10 µM;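 active means highest replicate inhibition of at least 50% and at least 75% of replicates reaching 50%; inconclusive means only one of the two criteria met; inactive means both criteria failed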;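 further: plate controls were DMSO neutral control for no effect and GW8510 at 10 µM for full effect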
dFosB act-2: activators of mouse delta FosB homodimer DNA binding | shares compounds with dFosB act-1 | purified delta FosB, TAMRA-CDK5 oligo fluorescence polarization; normalised: neutral wells 0, positive control 100 | activation, % at 24.9 µM | 2,400 tested, under 10 active;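 active means highest replicate activation at or above 34% and every replicate reaching that threshold; inconclusive means meets only one of the two criteria; inactive means meets neither criterion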;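 further: higher polarization means more probe DNA bound by delta FosB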
An asterisk follows results filed as active; ? = inconclusive; nt = no result shown. Compounds with a hit are over-represented: about 2.8% of the library has one in this group of screens.

SMILES | PglD inh | FGF22 binding | PvdQ acylase | dFosB act-1 | SIRT5 inh | CDK5 inh | dFosB act-2
O=C(CC1CC1)N1CC2(C1)[C@H](c1ccccc1)[C@H](CO)N2C(=O)c1ccccn1 | nt | 0 | nt | nt | 14 | nt | nt
COc1ccc(CNC(=O)CSc2nnc3c(n2)[nH]c2ccc(OC)cc23)cc1 | nt | 0 | -8 | 40* | -25 | 1 | -2
Cc1ccc(SC(c2ccc(C)cc2)C(Cn2cncn2)C(=O)c2ccccc2)cc1 (configuration not stated) | nt | nt | -5 | -5 | nt | 0 | nt
CCC(=O)c1cn(CC(=O)Nc2ccccc2Cl)c2ccccc12 | -6 | 0 | -11 | -4 | -3 | 1 | nt
COc1ccc(CN(C)C[C@@H]2OCCCC[C@@H](C)Oc3ccc(NC(=O)Nc4ccc(C(F)(F)F)cc4)cc3C(=O)N([C@@H](C)CO)C[C@H]2C)cc1 | -2 | -1 | nt | nt | 4 | nt | nt
O=C(NCC[C@@H]1CC[C@H](NS(=O)(=O)c2ccc(Cl)cc2)[C@@H](CO)O1)c1ccccc1F | -1 | 0 | nt | nt | 2 | nt | nt
Cc1cc(C(=O)N/N=C/c2cccc(OC(=O)c3cccc(Br)c3)c2)n[nH]1 | 0 | 0 | -20 | 30* | 1 | 0 | 3
C[C@H]1CN([C@@H](C)CO)C(=O)c2cccc(NC(=O)c3ccc(-c4nccs4)cc3)c2O[C@H]1CN(C)C | 1 | 0 | nt | nt | 2 | nt | nt
O=c1[nH]c(/C=C/c2cccc3ccccc23)nc2ccccc12 | nt | 0 | -11 | 25* | 0 | 0 | -2
CCN1[C@@H]2c3ccc(C4=CCCCC4)c(=O)n3C[C@@H]2[C@@H](CO)[C@@H]1C(=O)NCc1cccc(OC)c1 | 1 | 0 | nt | nt | -15 | nt | nt
CN(C)CCN(C(=O)c1ccco1)c1nc2cc3c(cc2s1)OCCO3 | 4 | 0 | -12 | 30* | -2 | 1 | -4
CCC(=O)N(C)C[C@@H]1Oc2cc(-c3ccccc3F)ccc2S(=O)(=O)N([C@H](C)CO)C[C@@H]1C | 1 | 0 | nt | nt | -2 | nt | nt
Cc1c(C(=O)OC/C(O)=C(\C#N)c2nc3ccccc3[nH]2)oc2ccccc12 | 1 | 0 | -10 | 45* | -4 | 3 | -9
COc1ccc(OC)c(-c2cc(C(=O)Nc3ccc(F)cc3F)no2)c1 | 0 | 0 | -11 | 33* | -2 | 1 | 6
COc1ccc(-c2cc3c(=O)n(CC(=O)Nc4ccc(Cl)cc4)ncn3n2)cc1 | nt | 0 | -15 | 31* | -2 | nt | 2
CC(=O)c1ccc(S(=O)(=O)Nc2ccc(Cl)c(S(=O)(=O)N3CCCC3)c2)cc1 | 5 | 0 | -18 | 2 | 2 | -1 | nt
CN(NC(=O)c1ccc(Cl)cc1)c1nc(-c2ccccc2)nnc1C(F)(F)F | -1 | nt | 1 | 32* | nt | 0 | 6
COCC#Cc1ccc2c(c1)O[C@@H](CN(C)S(=O)(=O)c1ccc(F)cc1)[C@@H](C)CN([C@H](C)CO)S2(=O)=O | 2 | 0 | nt | nt | 4 | nt | nt
CN(C)CC(=O)Nc1ccc2c(c1)[C@@H]1C[C@H](CC(=O)NC3CCCC3)O[C@@H](CO)[C@@H]1O2 | 1 | 0 | nt | nt | -3 | nt | nt
COc1ccc(NC(=O)N(C)C[C@H]2Oc3c(NS(=O)(=O)c4cccs4)cccc3C(=O)N([C@H](C)CO)C[C@H]2C)cc1 | 0 | -1 | nt | nt | -1 | nt | nt
O=C(CSc1nnc(-c2ccco2)o1)Nc1cccc([N+](=O)[O-])c1 | 2 | 0 | -10 | 41* | -1 | 1 | -12
Nc1nonc1-n1nnc(C(=O)N/N=C/c2ccccc2Cl)c1COc1ccc(F)cc1 | nt | 0 | -4 | 27* | -1 | 1 | 2
C[C@@H]1CN([C@@H](C)CO)C(=O)c2cc(-c3cccnc3)cnc2O[C@H]1CN(C)C(=O)c1ccccc1F | -3 | 0 | nt | nt | 0 | nt | nt
Cc1c(OCc2ccccc2)c(=O)ccn1Cc1ccccc1 | nt | nt | 4 | 3 | nt | 3 | nt
COc1ccc(NC(=O)Nc2cccc3c2O[C@@H](CN(C)S(=O)(=O)c2ccc(Cl)cc2)[C@H](C)CN([C@@H](C)CO)C3=O)cc1 | 1 | -1 | nt | nt | -3 | nt | nt
SMILES | PglD inh | FGF22 binding | PvdQ acylase | dFosB act-1 | SIRT5 inh | CDK5 inh | dFosB act-2
O=C(NCCc1csc(-c2cccnc2)n1)c1c(F)cccc1F | -7 | 0 | -12 | -3 | 8 | 0 | nt
COc1ccc(C(=O)N2CCCC(CCC(=O)NCc3ccc(F)c(F)c3)C2)cc1F (configuration not stated) | nt | 0 | -9 | 1 | 1 | 2 | nt
C/C(=N\NC(=O)COc1ccccc1[N+](=O)[O-])c1cccc(NC(=O)c2ccncc2)c1 | -3 | 0 | -7 | 21* | 0 | 1 | 3
CCN(CC(=O)Nc1ccc(NC(C)=O)cc1)C(=O)/C=C/c1cn(-c2ccccc2)nc1-c1ccc(C)cc1 | 1 | 0 | -5 | 7 | -3 | 0 | nt
COc1cccc(-c2ccc3c(c2)O[C@@H](CN(C)C)[C@H](C)CN([C@@H](C)CO)S3(=O)=O)c1 | -3 | 0 | nt | nt | -7 | nt | nt
OCCNc1nc(Nc2ccc(O)cc2)nc2ccccc12 | -6 | 0 | -10 | 19* | 0 | 0 | 3
O=C(Nc1ccc(CN2CCOCC2)cc1)c1ccc(-c2cc(Cl)ccc2Cl)o1 | 2 | nt | -6 | 26* | nt | 1 | 0
CN(C)CCCNc1c2c(nc3cc(-c4cccc(F)c4)nn13)CCC2 | 2 | 0 | -11 | -8 | 0 | 2 | nt
NS(=O)(=O)c1ccc(CCNC(=O)c2cc(-c3ccc(Br)cc3)nc3ccccc23)cc1 | nt | nt | 1 | 79* | nt | 1 | 0
O=C(C1CCCC1)N1CC2(C1)[C@@H](c1ccccc1)[C@@H](CO)N2Cc1ccc(Cl)cc1 | nt | nt | nt | nt | 5 | nt | nt
O=C(N/N=C/c1c[nH]c2ccccc12)c1ccc([N+](=O)[O-])cc1Cl | 0 | nt | -8 | 3 | nt | -1 | nt
O=C(Cn1c(=O)oc2ccccc21)Nc1ccc(S(=O)(=O)N2CCCCC2)cc1 | nt | nt | -7 | 60* | nt | 1 | 5
O=C1[C@H](Oc2ccccc2)[C@@H](c2ccccc2)N1c1ccncc1 | 4 | 0 | -11 | 18* | -1 | 1 | 2
CN(C)CCCN(C(=O)c1cc(-c2cccs2)nc2ccccc12)c1nc2ccc(F)cc2s1 | 3 | 0 | -4 | 28* | -3 | 1 | 5
CC(=O)c1ccc(NC(=O)c2ccc(COc3ccccc3[N+](=O)[O-])o2)cc1 | 1 | 0 | -2 | 27* | -4 | nt | 2
CN(CC(=O)Nc1ccc(Cl)cc1)C(=O)CCc1nc2sc3c(c2c(=O)[nH]1)CCCC3 | -5 | 0 | 5 | 29* | -1 | -1 | 1
Cc1c(-c2cc(Br)ccc2O)nc2cc3c(cc2c1C)OCO3 | -1 | 0 | -6 | 24* | -4 | 0 | 5
CCOc1ccc(S(=O)(=O)N(C)c2ccc(OCC(=O)N3c4ccc(C)cc4C4CN(C)CCC43)cc2)cc1 (configuration not stated) | -6 | 42 | -8 | 34* | -4 | -2 | 3
CN(C)CCN(C(=O)CN1C(=O)c2ccccc2C1=O)c1nc2cc3c(cc2s1)OCO3 | -3 | 0 | -2 | 38* | -1 | 1 | 4

Compound activity: PubChem, Broad Institute
